Inconclusive results are not listed. Active and inactive are the calls of the source. Unless noted, calls come from the whole dose curve; as a rule, active = well fitted curve in the direction sought with a large enough effect; inconclusive = small, poorly fitted or top-dose-only effect, or another doubt; inactive = no such curve, though single readings can be large; an effect the other way counts as inactive or inconclusive.
Legend:
[1] = molecular target: 3',5'-cyclic-AMP phosphodiesterase 4B (Homo sapiens) (UniProt Q07343); test: qHTS Assay for Inhibitors of PDE-IV (AID 607; active = well fitted activation curve with a large enough effect in the main read-out, with a control signal flat, not every such curve was filed as active; note: potency is the fitted concentration of half-maximal effect); settings: HEK293 ACTOne CNG channel cells, membrane potential fluorescence; series mostly up to 22.9 µM
Summary of the method: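 The readout is membrane depolarisation from a cAMP-sensing CNG channel, detected with a potential dye at ex 535/em 590. Cells were HEK293-derived (endogenous PDE-IV) at 1000 cells/well, titrated up to 22.9 uM final.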

[2] = Cellular Toxicity (caspase-3) HepG2 (AID 654); settings: HepG2 caspase-3 activation, luminescence, 0% = DMSO only, 100% = tamoxifen; series mostly up to 92.2 µM;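 note: cells exposed to compound for 16 hours before reading; 0% = DMSO alone and 100% = caspase signal from 100 µM tamoxifen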
Summary of the method: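 qHTS, HepG2, 1500 cells/well, complete medium; cpd 16 h 37 °C; Caspase-Glo 3/7, 20 min RT; lum. Norm: DMSO vs 100 uM tamoxifen; AC50 Hill fit.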

[3] = Cellular Toxicity (caspase-3) Jurkat (AID 655); settings: Jurkat caspase-3 activation, luminescence, DMSO = 0%, tamoxifen = 100%; at 92.2 µM (top of the series);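 note: cells exposed to compound for 16 h at 37 °C before reading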
Summary of the method: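 Caspase 3/7 activation is scored as increased luminescence in Jurkat cells cultured with compound for 16 hours in complete medium. AC50 values come from Hill fits of qHTS concentration-response data normalized to DMSO and 100 uM tamoxifen controls.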

[4] = Cellular Toxicity (caspase-3) HUV-EC-C (AID 656); settings: HUV-EC-C cells, caspase-3 activation (apoptosis), vehicle = 0, 100 µM tamoxifen = 100%; series mostly up to 92.2 µM
Summary of the method: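 Read-out: luminescence proportional to caspase 3/7 activity, measured 20 min after adding Caspase-Glo 3/7 reagent. Cells (HUV-EC-C) had received compound for 16 hr at 37°C. Increases relative to DMSO and 100 uM tamoxifen gave concentration-response AC50 values.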

[5] = Cellular Toxicity (caspase-3) SHSY5Y (AID 657); settings: SH-SY5Y caspase-3 activation, DMSO zero, 10 µM staurosporine = 100%; series mostly up to 91.7 µM;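 note: cells exposed to compound for 16 hours at 37 °C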
Excerpt: (§1) NIH Chemical Genomics Center [NCGC]
(§2) NIH Molecular Libraries Screening Centers Network [MLSCN]
(§3) National Institutes of Environmental Health Sciences [NIEHS]
(§4) National Toxicology Program [NTP]
We have developed a 1536-well cell-based assay for quantitative high throughput screening (qHTS) against a number of cell lines to determine in vitro caspase 3/7 activity of small molecules. This particular assay uses the SH-SY5Y cell line which is derived from human neuroblastoma.
(§5) NCGC Assay Protocol Summary:
(§6) The Caspase-Glo 3/7 assay (Promega) is a homogeneous method to measure caspase-3 and caspase-7 activities in cultured cells. The quantitation of caspase 3/7 activity is based on the cleavage of a peptide-aminoluciferin substrate. After caspase cleaves the substrate the free aminoluciferin is liberated and serves as the substrate of luciferase, which generates the light. The luminescent signal is proportional to the amount of caspase 3/7 activity present.
(§7) Using the Caspase-Glo 3/7 assay, the amount of caspase 3/7 activity was measured in the SH-SY5Y cell line with complete culture medium following compound treatment for 16 hours. The assay was performed in opaque white 1536-well plates. In the screen, staurosporine and doxorubicin were used as positive controls. Library compounds were measured for their ability to cause the activation of caspase 3/7 in the cell line, as reflected by an increase in luminescence signal, in a concentration-dependent manner. Data were normalized to the controls for basal activity (DMSO only) and 100% stimulation (10 uM staurosporine). AC50 values were determined from concentration-response data modeled with the standard Hill equation.
qHTS protocol for caspase 3/7 assay in SH-SY5Y cells
(§8) [Step] [Parameter] [Value] [Description]
1. Reagent; 5 uL; 1500 SH-SY5Y cells/well
(§9) 2. Time; 5 hr; 37 °C incubation
4. Controls; 23 nL; doxorubicin 7 pM to 100 uM & staurosporine 1.4 pM to 20 uM
(§10) 5. Time; 16 hr; 37 °C incubation
(§11) 6. Reagent; 5 uL; Caspase-Glo 3/7 reagent
(§12) 7. Time; 1 hr; Room Temperature
(§13) 8. Detection; Luminescence; Viewlux plate reader
Keywords: caspase 3/7, apoptosis, SH-SY5Y cell line, luminescence, NTPHTS, NTPHTS_NCGC, NIEHS, EPA, DSSTox, MLSMR, MLSCN, NIH Roadmap, qHTS, NCGC

[6] = Cellular Toxicity (caspase-3) BJ (AID 658); settings: BJ fibroblasts, luminescence, normalized: DMSO 0%, staurosporine 100%; series mostly up to 91.7 µM
Excerpt: as §1, §2, §3, §4
We have developed a 1536-well cell-based assay for quantitative high throughput screening (qHTS) against a number of cell lines to determine in vitro caspase 3/7 activity of small molecules. This particular assay uses BJ cell line which is derived from normal human foreskin fibroblast.
as §5
as §6, with “to” for “to the”
as §7, with “BJ” for “SH-SY5Y”, “tamoxifen” for “doxorubicin”
qHTS protocol for caspase 3/7 assay in the BJ cells
as §8
1. Reagent; 5 uL; 1000 the BJ cells/well
as §9
4. Controls; 23 nL; Tamoxifen 0.23 uM to 100 uM & staurosporine 1.4 pM to 100 uM
as §10, §11, §12, §13
Keywords: caspase 3/7, apoptosis, the BJ cell line, luminescence, NTPHTS, NTPHTS_NCGC, NIEHS, EPA, DSSTox, MLSMR, MLSCN, NIH Roadmap, qHTS, NCGC

[7] = Cellular Toxicity (caspase-3) MRC-5 (AID 659); settings: MRC-5 cells, luminescence, normalized: DMSO 0%, 10 µM staurosporine 100%; series mostly up to 91.7 µM;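 note: cells exposed to compound for 16 h at 37 °C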
Summary of the method: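 Luminescence from caspase-cleaved aminoluciferin substrate (Caspase-Glo 3/7, 1 hr RT) reports caspase 3/7 activity in MRC-5 lung fibroblasts after 16 hr compound exposure. Normalized to DMSO basal and 10 uM staurosporine as 100%; AC50 from Hill fits.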

[8] = Cellular Toxicity (caspase-3) Mesangial (AID 660); settings: mesangial cells, normalized: DMSO 0%, 100 µM tamoxifen 100%; series mostly up to 91.7 µM;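 note: cells exposed to compound for 16 h before the caspase read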
Summary of the method: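 Concentration-response qHTS: compound-induced rise in caspase 3/7 luminescence in human mesangial cells after 16 h, normalized to DMSO and 100 uM tamoxifen controls.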

[9] = Cellular Toxicity (caspase-3) SK-N-SH (AID 661); settings: SK-N-SH caspase-3 activation, qHTS, DMSO as zero, staurosporine as full; series mostly up to 91.7 µM
Summary of the method: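 Caspase 3/7 activation is measured as a luminescence increase from aminoluciferin released by substrate cleavage in SK-N-SH cells after 16 hr compound treatment; values are AC50 from concentration-response curves.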

[10] = Cellular Toxicity (caspase-3) H-4-II-E (AID 663); settings: H-4-II-E rat hepatoma, scaled: DMSO 0%, 100 µM tamoxifen 100%; series mostly up to 92.2 µM;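 note: cells exposed to compound for 16 hr before readout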
Summary of the method: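 Luminescence from caspase-cleaved aminoluciferin substrate, read 20 min after reagent addition, reports caspase 3/7 activation in rat H-4-II-E cells after 16 hr compound exposure. Normalized to DMSO (basal) and 100 uM tamoxifen (100%); AC50 from Hill fits.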

Chain of 3',5'-cyclic-AMP phosphodiesterase 4B (Homo sapiens) (Q07343 whole entry, looked up): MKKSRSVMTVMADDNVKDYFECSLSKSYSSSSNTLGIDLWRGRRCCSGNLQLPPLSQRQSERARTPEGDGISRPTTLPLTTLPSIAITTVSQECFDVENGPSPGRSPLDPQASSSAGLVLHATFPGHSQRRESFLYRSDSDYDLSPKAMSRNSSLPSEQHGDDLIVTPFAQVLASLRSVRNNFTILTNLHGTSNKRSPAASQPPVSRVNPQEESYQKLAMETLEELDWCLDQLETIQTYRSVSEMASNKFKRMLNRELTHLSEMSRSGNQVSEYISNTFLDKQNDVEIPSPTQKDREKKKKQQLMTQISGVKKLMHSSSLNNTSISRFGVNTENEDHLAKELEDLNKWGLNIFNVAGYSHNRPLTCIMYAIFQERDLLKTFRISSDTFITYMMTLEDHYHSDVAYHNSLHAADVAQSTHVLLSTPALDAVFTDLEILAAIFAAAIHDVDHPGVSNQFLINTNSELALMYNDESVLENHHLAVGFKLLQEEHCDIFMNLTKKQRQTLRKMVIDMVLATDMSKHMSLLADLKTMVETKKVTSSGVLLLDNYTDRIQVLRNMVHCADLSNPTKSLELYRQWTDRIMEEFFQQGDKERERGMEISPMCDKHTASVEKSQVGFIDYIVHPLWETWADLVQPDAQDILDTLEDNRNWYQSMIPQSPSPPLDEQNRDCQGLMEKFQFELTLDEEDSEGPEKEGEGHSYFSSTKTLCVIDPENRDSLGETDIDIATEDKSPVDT

Cc1ccc(OC[C@H](O)[C@H](C)NC(C)C)c2c1CCC2
inactive: Potency [1]

C=Cc1ccccc1
inactive: outcome [2] | caspase-3 activation [3] -0.459% | outcome [4] | outcome [5] | outcome [6] | outcome [7] | outcome [8] | outcome [9] | outcome [10]

CN(C)Cc1ccccc1
inactive: outcome [2] | caspase-3 activation [3] 0.691% | outcome [4] | outcome [5] | outcome [6] | outcome [7] | outcome [8] | outcome [9] | outcome [10]

O=C(O)CC(O)(CC(=O)O)C(=O)O
inactive: outcome [2] | outcome [4] | outcome [5] | outcome [6] | outcome [7] | outcome [8] | outcome [9] | outcome [10]
active: caspase-3 activation [3] 101%

CC(=O)C1=C(O)C=C2Oc3c(C(C)=O)c(O)c(C)c(O)c3[C@]2(C)C1=O
inactive: Potency [1]

COc1ccc2[nH]c(=O)c3c(c2c1)OC(C)(C)C=C3
inactive: Potency [1]

COc1cc(C[C@H]2C(=O)OC[C@@H]2Cc2ccc(OC)c(OC)c2)ccc1O
active: Potency [1] 3.79 µM

O=C(O)c1cc2ccccc2c(Cc2c(O)c(C(=O)O)cc3ccccc23)c1O
inactive: Potency [1]

CCCCCCCCCC(=O)O
inactive: outcome [2] | caspase-3 activation [3] -4.13% | outcome [4] | outcome [5] | outcome [6] | outcome [7] | outcome [8] | outcome [9] | outcome [10]

NCCCC(=O)O
inactive: Potency [1]

COC(C)=O
inactive: outcome [2] | caspase-3 activation [3] -0.555% | outcome [4] | outcome [5] | outcome [6] | outcome [7] | outcome [8] | outcome [9] | outcome [10]
